Where a chain is given by its changes, count along the chain named.
Legend:
Experiment in all cases: PBM; 200 nM protein, PBS
Details in all cases: dsDNA, one strand shown
HOXA4 [1] = biological target: HOXA4 (Homo sapiens, UniProt Q00056 201-287, W262R)
HOXA4 [2] = biological target: HOXA4 (Homo sapiens, UniProt Q00056 201-287, R217L)
ALX3 [3] = biological target: ALX3 (Homo sapiens, UniProt O95076 139-225, N203Q)
NKX2-6 [4] = biological target: T1, NKX2-6 (Homo sapiens, UniProt A6NCS4 118-204)
T1 sequence: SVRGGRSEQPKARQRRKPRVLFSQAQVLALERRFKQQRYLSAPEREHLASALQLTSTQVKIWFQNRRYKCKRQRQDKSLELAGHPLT

HOXA4 [5] = biological target: HOXA4 (Homo sapiens, UniProt Q00056 201-287)
ALX3 [6] = biological target: ALX3 (Homo sapiens, UniProt O95076 139-225)
ALX3 [7] = biological target: ALX3 (Homo sapiens, UniProt O95076 139-225, L168Q)
NKX2-6 [8] = biological target: T2, NKX2-6 (Homo sapiens, UniProt A6NCS4 118-204, F151L)
T2 sequence: T1 sequence with F34L

ALX3 [9] = biological target: ALX3 (Homo sapiens, UniProt O95076 139-225, L168V)
HOXA4 [10] = biological target: HOXA4 (Homo sapiens, UniProt Q00056 201-287, W262F)
ALX3 [11] = biological target: ALX3 (Homo sapiens, UniProt O95076 139-225, N203S)
MSX2 [12] = biological target: MSX2 (Homo sapiens, UniProt P35548 130-214, R199I)
MSX2 [13] = biological target: MSX2 (Homo sapiens, UniProt P35548 130-214)
MSX2 [14] = biological target: MSX2 (Homo sapiens, UniProt P35548 130-214, F161Y)
ALX1 [15] = biological target: ALX1 (Homo sapiens, UniProt Q15699 118-204, L144V)
ALX1 [16] = biological target: ALX1 (Homo sapiens, UniProt Q15699 118-204, L144R)
ALX1 [17] = biological target: ALX1 (Homo sapiens, UniProt Q15699 118-204)
HOXD13 [18] = biological target: HOXD13 (Homo sapiens, UniProt P35453 263-343, T313R)
HOXD13 [19] = biological target: HOXD13 (Homo sapiens, UniProt P35453 263-343)
HOXD13 [20] = biological target: HOXD13 (Homo sapiens, UniProt P35453 263-343, T313A)
ALX4 = ALX4 (Homo sapiens, UniProt Q9H161 200-286, Q225E)
HOXC9 = HOXC9 (Homo sapiens, UniProt P31274 178-260, R222W)
HOXA2 [21] = biological target: HOXA2 (Homo sapiens, UniProt O43364 129-215, R185T)
HOXA2 [22] = biological target: HOXA2 (Homo sapiens, UniProt O43364 129-215, R185K)
VAX1 [23] = biological target: VAX1 (Homo sapiens, UniProt Q5SQQ9 86-172)
VAX1 [24] = biological target: VAX1 (Homo sapiens, UniProt Q5SQQ9 86-172, T142I)
HOXA2 [25] = biological target: HOXA2 (Homo sapiens, UniProt O43364 129-215, Y150S)
HOXA2 [26] = biological target: HOXA2 (Homo sapiens, UniProt O43364 129-215)
VAX1 [27] = biological target: VAX1 (Homo sapiens, UniProt Q5SQQ9 86-172, K157R)
Chain of VAX1 (Homo sapiens, UniProt Q5SQQ9 86-172, K157R) (Q5SQQ9 86-172 K157R): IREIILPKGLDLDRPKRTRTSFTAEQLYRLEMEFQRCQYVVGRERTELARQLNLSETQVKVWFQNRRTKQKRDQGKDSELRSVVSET

Chain of ALX3 (Homo sapiens, UniProt O95076 139-225, L168Q) (O95076 139-225 L168Q): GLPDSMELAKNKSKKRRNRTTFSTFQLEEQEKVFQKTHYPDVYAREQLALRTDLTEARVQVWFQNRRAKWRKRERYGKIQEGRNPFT
Chain of HOXD13 (Homo sapiens, UniProt P35453 263-343, T313R) (P35453 263-343 T313R): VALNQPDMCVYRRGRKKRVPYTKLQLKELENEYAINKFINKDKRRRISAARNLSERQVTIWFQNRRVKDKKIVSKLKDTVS
Chain of HOXA4 (Homo sapiens, UniProt Q00056 201-287) (Q00056 201-287): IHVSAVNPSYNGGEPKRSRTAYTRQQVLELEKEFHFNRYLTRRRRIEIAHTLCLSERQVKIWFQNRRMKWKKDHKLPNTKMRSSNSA
Chain of ALX3 (Homo sapiens, UniProt O95076 139-225, N203Q) (O95076 139-225 N203Q): as the sequence (O95076 139-225 L168Q) above, with Q30L, N65Q counted along it
Chain of ALX3 (Homo sapiens, UniProt O95076 139-225) (O95076 139-225): as the sequence (O95076 139-225 L168Q) above, with Q30L counted along it
Chain of HOXA4 (Homo sapiens, UniProt Q00056 201-287, W262R) (Q00056 201-287 W262R): as the sequence (Q00056 201-287) above, with W62R counted along it
Chain of HOXA4 (Homo sapiens, UniProt Q00056 201-287, R217L) (Q00056 201-287 R217L): as the sequence (Q00056 201-287) above, with R17L counted along it
Chain of HOXA4 (Homo sapiens, UniProt Q00056 201-287, W262F) (Q00056 201-287 W262F): as the sequence (Q00056 201-287) above, with W62F counted along it
Chain of HOXD13 (Homo sapiens, UniProt P35453 263-343) (P35453 263-343): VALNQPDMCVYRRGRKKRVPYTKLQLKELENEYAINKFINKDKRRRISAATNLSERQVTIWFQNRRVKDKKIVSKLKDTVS
Chain of HOXD13 (Homo sapiens, UniProt P35453 263-343, T313A) (P35453 263-343 T313A): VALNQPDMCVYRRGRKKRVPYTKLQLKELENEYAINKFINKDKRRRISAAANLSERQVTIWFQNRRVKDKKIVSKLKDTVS
Chain of ALX3 (Homo sapiens, UniProt O95076 139-225, N203S) (O95076 139-225 N203S): as the sequence (O95076 139-225 L168Q) above, with Q30L, N65S counted along it
Chain of ALX3 (Homo sapiens, UniProt O95076 139-225, L168V) (O95076 139-225 L168V): as the sequence (O95076 139-225 L168Q) above, with Q30V counted along it
Chain of MSX2 (Homo sapiens, UniProt P35548 130-214) (P35548 130-214): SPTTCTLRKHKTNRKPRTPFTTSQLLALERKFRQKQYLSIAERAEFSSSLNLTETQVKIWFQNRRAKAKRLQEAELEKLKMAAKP
Chain of MSX2 (Homo sapiens, UniProt P35548 130-214, R199I) (P35548 130-214 R199I): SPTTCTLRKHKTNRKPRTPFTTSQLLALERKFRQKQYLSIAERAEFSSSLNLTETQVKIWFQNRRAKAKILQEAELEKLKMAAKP
Chain of MSX2 (Homo sapiens, UniProt P35548 130-214, F161Y) (P35548 130-214 F161Y): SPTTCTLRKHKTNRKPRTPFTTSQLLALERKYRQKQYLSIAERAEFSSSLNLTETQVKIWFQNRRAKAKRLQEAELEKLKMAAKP
Chain of HOXA2 (Homo sapiens, UniProt O43364 129-215) (O43364 129-215): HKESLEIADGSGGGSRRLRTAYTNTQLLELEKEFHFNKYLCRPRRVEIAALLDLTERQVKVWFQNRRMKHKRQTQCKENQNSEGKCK
Chain of HOXA2 (Homo sapiens, UniProt O43364 129-215, R185T) (O43364 129-215 R185T): as the sequence (O43364 129-215) above, with R57T counted along it
Chain of HOXA2 (Homo sapiens, UniProt O43364 129-215, R185K) (O43364 129-215 R185K): as the sequence (O43364 129-215) above, with R57K counted along it
Chain of ALX4 (Q9H161 200-286 Q225E): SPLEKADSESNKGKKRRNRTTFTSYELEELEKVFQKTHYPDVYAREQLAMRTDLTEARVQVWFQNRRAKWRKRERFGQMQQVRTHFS
Chain of VAX1 (Homo sapiens, UniProt Q5SQQ9 86-172, T142I) (Q5SQQ9 86-172 T142I): as the sequence (Q5SQQ9 86-172 K157R) above, with T57I, R72K counted along it
Chain of ALX1 (Homo sapiens, UniProt Q15699 118-204, L144V) (Q15699 118-204 L144V): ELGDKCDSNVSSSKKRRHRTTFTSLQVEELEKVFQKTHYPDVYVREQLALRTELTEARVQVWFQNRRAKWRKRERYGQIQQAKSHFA
Chain of ALX1 (Homo sapiens, UniProt Q15699 118-204, L144R) (Q15699 118-204 L144R): as the sequence (Q15699 118-204 L144V) above, with V27R counted along it
Chain of ALX1 (Homo sapiens, UniProt Q15699 118-204) (Q15699 118-204): as the sequence (Q15699 118-204 L144V) above, with V27L counted along it
Chain of HOXA2 (Homo sapiens, UniProt O43364 129-215, Y150S) (O43364 129-215 Y150S): as the sequence (O43364 129-215) above, with Y22S counted along it
Chain of HOXC9 (P31274 178-260 R222W): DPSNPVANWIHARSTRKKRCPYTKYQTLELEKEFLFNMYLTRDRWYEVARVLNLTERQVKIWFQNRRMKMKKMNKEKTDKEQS
Chain of VAX1 (Homo sapiens, UniProt Q5SQQ9 86-172) (Q5SQQ9 86-172): as the sequence (Q5SQQ9 86-172 K157R) above, with R72K counted along it

Sequence: ACCCCCCG
- binding signal (HOXA4 [1]): 9.65 upbm affinity estimate (log intensity, higher = more binding, comparable within an allelic series)
- binding signal (HOXA4 [2]): 9.8 upbm affinity estimate (log intensity, higher = more binding, comparable within an allelic series)
- binding signal (ALX3 [3]): 7.72 upbm affinity estimate (log intensity, higher = more binding, comparable within an allelic series)
- binding signal (NKX2-6 [4]): 9.16 upbm affinity estimate (log intensity, higher = more binding, comparable within an allelic series)
- binding signal (HOXA4 [5]): 9.93 upbm affinity estimate (log intensity, higher = more binding, comparable within an allelic series)
- binding signal (ALX3 [6]): 7.75 upbm affinity estimate (log intensity, higher = more binding, comparable within an allelic series)
- binding signal (ALX3 [7]): 7.65 upbm affinity estimate (log intensity, higher = more binding, comparable within an allelic series)
- binding signal (NKX2-6 [8]): 9.07 upbm affinity estimate (log intensity, higher = more binding, comparable within an allelic series)
- binding signal (ALX3 [9]): 7.57 upbm affinity estimate (log intensity, higher = more binding, comparable within an allelic series)
- binding signal (HOXA4 [10]): 9.7 upbm affinity estimate (log intensity, higher = more binding, comparable within an allelic series)
- binding signal (ALX3 [11]): 7.73 upbm affinity estimate (log intensity, higher = more binding, comparable within an allelic series)

Sequence: GAAGGGGA
- binding signal (HOXA4 [1]): 9.88 upbm affinity estimate (log intensity, higher = more binding, comparable within an allelic series)
- binding signal (HOXA4 [2]): 9.89 upbm affinity estimate (log intensity, higher = more binding, comparable within an allelic series)
- binding signal (HOXA4 [5]): 9.82 upbm affinity estimate (log intensity, higher = more binding, comparable within an allelic series)
- binding signal (HOXA4 [10]): 10 upbm affinity estimate (log intensity, higher = more binding, comparable within an allelic series)

Sequence: AGGGGGCA
- binding signal (HOXA4 [1]): 9.67 upbm affinity estimate (log intensity, higher = more binding, comparable within an allelic series)
- binding signal (HOXA4 [2]): 9.81 upbm affinity estimate (log intensity, higher = more binding, comparable within an allelic series)
- binding signal (HOXA4 [5]): 9.88 upbm affinity estimate (log intensity, higher = more binding, comparable within an allelic series)
- binding signal (HOXA4 [10]): 9.82 upbm affinity estimate (log intensity, higher = more binding, comparable within an allelic series)

Sequence: GGCCCGGA
- binding signal (HOXA4 [1]): 9.72 upbm affinity estimate (log intensity, higher = more binding, comparable within an allelic series)
- binding signal (HOXA4 [2]): 9.68 upbm affinity estimate (log intensity, higher = more binding, comparable within an allelic series)
- binding signal (MSX2 [12]): 9.48 upbm affinity estimate (log intensity, higher = more binding, comparable within an allelic series)
- binding signal (ALX3 [3]): 7.72 upbm affinity estimate (log intensity, higher = more binding, comparable within an allelic series)
- binding signal (HOXA4 [5]): 9.79 upbm affinity estimate (log intensity, higher = more binding, comparable within an allelic series)
- binding signal (MSX2 [13]): 9.31 upbm affinity estimate (log intensity, higher = more binding, comparable within an allelic series)
- binding signal (ALX3 [6]): 7.7 upbm affinity estimate (log intensity, higher = more binding, comparable within an allelic series)
- binding signal (ALX3 [7]): 7.72 upbm affinity estimate (log intensity, higher = more binding, comparable within an allelic series)
- binding signal (ALX3 [9]): 7.71 upbm affinity estimate (log intensity, higher = more binding, comparable within an allelic series)
- binding signal (MSX2 [14]): 9.46 upbm affinity estimate (log intensity, higher = more binding, comparable within an allelic series)
- binding signal (HOXA4 [10]): 9.78 upbm affinity estimate (log intensity, higher = more binding, comparable within an allelic series)
- binding signal (ALX3 [11]): 7.75 upbm affinity estimate (log intensity, higher = more binding, comparable within an allelic series)

Sequence: AGTCCTTC
- binding signal (HOXA4 [1]): 9.96 upbm affinity estimate (log intensity, higher = more binding, comparable within an allelic series)
- binding signal (HOXA4 [2]): 9.81 upbm affinity estimate (log intensity, higher = more binding, comparable within an allelic series)
- binding signal (HOXA4 [5]): 9.61 upbm affinity estimate (log intensity, higher = more binding, comparable within an allelic series)
- binding signal (HOXA4 [10]): 9.89 upbm affinity estimate (log intensity, higher = more binding, comparable within an allelic series)

Sequence: GACTCCGC
- binding signal (HOXA4 [1]): 9.83 upbm affinity estimate (log intensity, higher = more binding, comparable within an allelic series)
- binding signal (HOXA4 [2]): 9.81 upbm affinity estimate (log intensity, higher = more binding, comparable within an allelic series)
- binding signal (ALX1 [15]): 6.29 upbm affinity estimate (log intensity, higher = more binding, comparable within an allelic series)
- binding signal (ALX1 [16]): 6.35 upbm affinity estimate (log intensity, higher = more binding, comparable within an allelic series)
- binding signal (HOXA4 [5]): 9.59 upbm affinity estimate (log intensity, higher = more binding, comparable within an allelic series)
- binding signal (ALX1 [17]): 6.25 upbm affinity estimate (log intensity, higher = more binding, comparable within an allelic series)
- binding signal (HOXA4 [10]): 9.87 upbm affinity estimate (log intensity, higher = more binding, comparable within an allelic series)

Sequence: CCCCGACC
- binding signal (HOXA4 [1]): 9.87 upbm affinity estimate (log intensity, higher = more binding, comparable within an allelic series)
- binding signal (HOXA4 [2]): 9.84 upbm affinity estimate (log intensity, higher = more binding, comparable within an allelic series)
- binding signal (HOXA4 [5]): 9.87 upbm affinity estimate (log intensity, higher = more binding, comparable within an allelic series)
- binding signal (HOXA4 [10]): 9.99 upbm affinity estimate (log intensity, higher = more binding, comparable within an allelic series)

Sequence: CCCCAAGG
- binding signal (HOXA4 [1]): 9.82 upbm affinity estimate (log intensity, higher = more binding, comparable within an allelic series)
- binding signal (HOXA4 [2]): 9.69 upbm affinity estimate (log intensity, higher = more binding, comparable within an allelic series)
- binding signal (HOXD13 [18]): 9.45 upbm affinity estimate (log intensity, higher = more binding, comparable within an allelic series)
- binding signal (HOXD13 [19]): 9.55 upbm affinity estimate (log intensity, higher = more binding, comparable within an allelic series)
- binding signal (HOXA4 [5]): 9.65 upbm affinity estimate (log intensity, higher = more binding, comparable within an allelic series)
- binding signal (HOXD13 [20]): 9.53 upbm affinity estimate (log intensity, higher = more binding, comparable within an allelic series)
- binding signal (HOXA4 [10]): 9.86 upbm affinity estimate (log intensity, higher = more binding, comparable within an allelic series)

Sequence: CCCGGTCG
- binding signal (HOXA4 [1]): 9.67 upbm affinity estimate (log intensity, higher = more binding, comparable within an allelic series)
- binding signal (HOXA4 [2]): 9.77 upbm affinity estimate (log intensity, higher = more binding, comparable within an allelic series)
- binding signal (MSX2 [12]): 9.45 upbm affinity estimate (log intensity, higher = more binding, comparable within an allelic series)
- binding signal (NKX2-6 [4]): 9.06 upbm affinity estimate (log intensity, higher = more binding, comparable within an allelic series)
- binding signal (HOXA4 [5]): 9.88 upbm affinity estimate (log intensity, higher = more binding, comparable within an allelic series)
- binding signal (MSX2 [13]): 9.4 upbm affinity estimate (log intensity, higher = more binding, comparable within an allelic series)
- binding signal (NKX2-6 [8]): 9.02 upbm affinity estimate (log intensity, higher = more binding, comparable within an allelic series)
- binding signal (MSX2 [14]): 9.41 upbm affinity estimate (log intensity, higher = more binding, comparable within an allelic series)
- binding signal (HOXA4 [10]): 9.76 upbm affinity estimate (log intensity, higher = more binding, comparable within an allelic series)

Sequence: CAATAAAG
- binding signal (HOXA4 [1]): 10.4 upbm affinity estimate (log intensity, higher = more binding, comparable within an allelic series)
- binding signal (ALX4): 10.7 upbm affinity estimate (log intensity, higher = more binding, comparable within an allelic series)
- binding signal (HOXD13 [18]): 10.8 upbm affinity estimate (log intensity, higher = more binding, comparable within an allelic series)
- binding signal (HOXD13 [19]): 11.9 upbm affinity estimate (log intensity, higher = more binding, comparable within an allelic series)
- binding signal (HOXA4 [5]): 11.7 upbm affinity estimate (log intensity, higher = more binding, comparable within an allelic series)
- binding signal (HOXD13 [20]): 11.7 upbm affinity estimate (log intensity, higher = more binding, comparable within an allelic series)
- binding signal (HOXC9): 11.1 upbm affinity estimate (log intensity, higher = more binding, comparable within an allelic series)

Sequence: CCCCCGGC
- binding signal (HOXA4 [1]): 9.54 upbm affinity estimate (log intensity, higher = more binding, comparable within an allelic series)
- binding signal (HOXA4 [2]): 9.54 upbm affinity estimate (log intensity, higher = more binding, comparable within an allelic series)
- binding signal (ALX3 [3]): 7.57 upbm affinity estimate (log intensity, higher = more binding, comparable within an allelic series)
- binding signal (HOXA4 [5]): 9.88 upbm affinity estimate (log intensity, higher = more binding, comparable within an allelic series)
- binding signal (ALX3 [6]): 7.92 upbm affinity estimate (log intensity, higher = more binding, comparable within an allelic series)
- binding signal (ALX3 [7]): 7.56 upbm affinity estimate (log intensity, higher = more binding, comparable within an allelic series)
- binding signal (ALX3 [9]): 7.46 upbm affinity estimate (log intensity, higher = more binding, comparable within an allelic series)
- binding signal (HOXA4 [10]): 9.51 upbm affinity estimate (log intensity, higher = more binding, comparable within an allelic series)
- binding signal (ALX3 [11]): 7.52 upbm affinity estimate (log intensity, higher = more binding, comparable within an allelic series)

Sequence: AGAAGGGG
- binding signal (HOXA4 [1]): 9.84 upbm affinity estimate (log intensity, higher = more binding, comparable within an allelic series)
- binding signal (HOXA4 [2]): 9.53 upbm affinity estimate (log intensity, higher = more binding, comparable within an allelic series)
- binding signal (HOXD13 [18]): 9.5 upbm affinity estimate (log intensity, higher = more binding, comparable within an allelic series)
- binding signal (HOXD13 [19]): 9.51 upbm affinity estimate (log intensity, higher = more binding, comparable within an allelic series)
- binding signal (HOXA4 [5]): 9.57 upbm affinity estimate (log intensity, higher = more binding, comparable within an allelic series)
- binding signal (HOXD13 [20]): 9.57 upbm affinity estimate (log intensity, higher = more binding, comparable within an allelic series)
- binding signal (HOXA4 [10]): 9.68 upbm affinity estimate (log intensity, higher = more binding, comparable within an allelic series)

Sequence: TAATGAGA
- binding signal (HOXA4 [1]): 10.5 upbm affinity estimate (log intensity, higher = more binding, comparable within an allelic series)
- binding signal (HOXA2 [21]): 12.9 upbm affinity estimate (log intensity, higher = more binding, comparable within an allelic series)
- binding signal (HOXA4 [2]): 11.8 upbm affinity estimate (log intensity, higher = more binding, comparable within an allelic series)
- binding signal (HOXA2 [22]): 13.3 upbm affinity estimate (log intensity, higher = more binding, comparable within an allelic series)
- binding signal (HOXA4 [5]): 13.6 upbm affinity estimate (log intensity, higher = more binding, comparable within an allelic series)
- binding signal (VAX1 [23]): 13.2 upbm affinity estimate (log intensity, higher = more binding, comparable within an allelic series)
- binding signal (VAX1 [24]): 12.7 upbm affinity estimate (log intensity, higher = more binding, comparable within an allelic series)
- binding signal (HOXA2 [25]): 10.8 upbm affinity estimate (log intensity, higher = more binding, comparable within an allelic series)
- binding signal (HOXA4 [10]): 11.5 upbm affinity estimate (log intensity, higher = more binding, comparable within an allelic series)
- binding signal (HOXA2 [26]): 12.5 upbm affinity estimate (log intensity, higher = more binding, comparable within an allelic series)
- binding signal (VAX1 [27]): 12.8 upbm affinity estimate (log intensity, higher = more binding, comparable within an allelic series)

— article PMC11006913
